Reference: the supplement of paper PMC6555819

Assays:
Test in all cases: PBM binding z-score (relative to random genomic background probes); higher = stronger binding; sequences stand for … in GC…GCGATTGACAGCGTAGAATGAAGG
[1] = test system: FXR:RXRa (NR concentration 270 nM, RXRa partner concentration 90 nM)
Procedure, shortened: (§1)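 Ligand-free nuclear receptor dimers were bound for 1 h to custom Agilent 4×180K protein-binding microarrays. Detection used antibodies against each partner (one per run). Binding z-scores rest on regression-normalized fluorescence, with random background probes as the reference.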

[2] = test system: LXRa:RXRa (NR concentration 270 nM, RXRa partner concentration 90 nM)
Procedure, shortened: as §1

[3] = test system: LXRa homodimer (NR concentration 270 nM)
Procedure, shortened: as §1

[4] = test system: LXRb homodimer (NR concentration 270 nM)
Procedure, shortened: as §1

[5] = test system: PPARa:RXRa (NR concentration 270 nM, RXRa partner concentration 90 nM)
Procedure, shortened: as §1

[6] = test system: PPARg:RXRa (NR concentration 180 nM, RXRa partner concentration 90 nM)
Procedure, shortened: as §1

[7] = test system: PPARg:RXRa 270nM:90nM, anti-RXR (NR concentration 270 nM, RXRa partner concentration 90 nM)
Procedure, shortened: as §1

[8] = test system: PPARg:RXRa 30nM:10nM, anti-RXR (NR concentration 30 nM, RXRa partner concentration 10 nM)
Procedure, shortened: as §1

[9] = test system: PPARg:RXRa 90nM:30nM, anti-RXR (NR concentration 90 nM, RXRa partner concentration 30 nM)
Procedure, shortened: as §1

[10] = test system: PPARg:RXRa DBDmut IVT, anti-RXR (DBD mutation: RXRa K156A/R161A, NR concentration 270 nM, RXRa partner concentration 90 nM)
Procedure, shortened: as §1

[11] = test system: PPARg:RXRa IVT, anti-PPARg (NR concentration 270 nM, RXRa partner concentration 90 nM)
Procedure, shortened: as §1

[12] = test system: PPARg DBDmut:RXRa IVT, anti-PPARg (DBD mutation: PPARg1 K132A/R137A, NR concentration 270 nM, RXRa partner concentration 90 nM)
Procedure, shortened: as §1

[13] = test system: PPARg DBDmut IVT, anti-PPARg (DBD mutation: PPARg1 K132A/R137A, NR concentration 270 nM)
Procedure, shortened: as §1

[14] = test system: PPARg homodimer (NR concentration 180 nM)
Procedure, shortened: as §1

[15] = test system: PXR:RXRa (NR concentration 270 nM, RXRa partner concentration 90 nM)
Procedure, shortened: as §1

[16] = test system: PXR homodimer (NR concentration 270 nM)
Procedure, shortened: as §1

[17] = test system: RARa:RXR (NR concentration 270 nM, RXRa partner concentration 90 nM)
Procedure, shortened: as §1

[18] = test system: RARa homodimer (NR concentration 270 nM)
Procedure, shortened: as §1

[19] = test system: RARb:RXRa (NR concentration 270 nM, RXRa partner concentration 90 nM)
Procedure, shortened: as §1

| Sequence | PBM binding z-score [1] | PBM binding z-score [2] | PBM binding z-score [3] | PBM binding z-score [4] | PBM binding z-score [5] | PBM binding z-score [6] | PBM binding z-score [7] | PBM binding z-score [8] | PBM binding z-score [9] | PBM binding z-score [10] | PBM binding z-score [11] | PBM binding z-score [12] | PBM binding z-score [13] | PBM binding z-score [14] | PBM binding z-score [15] | PBM binding z-score [16] | PBM binding z-score [17] | PBM binding z-score [18] | PBM binding z-score [19] |
| --- | --- | --- | --- | --- | --- | --- | --- | --- | --- | --- | --- | --- | --- | --- | --- | --- | --- | --- | --- |
| GTACCAAGGTGAATAGGTCGTTGATGAGTAGGCG | 0.835 | 0.771 | -0.075 | -0.364 | 2.08 | 1.61 | 1.8 | 0.486 | 1.17 | 1.99 | 2.78 | 0.41 | 0.294 | 1.84 | 0.719 | -0.224 | 1.72 | 0.00144 | 1.94 |
| ACTAGTTGGTCAGCTGGGGTCACACACAATTCGG | 3.81 | 3.01 | 0.525 | 0.369 | 4.47 | 2.37 | 3.06 | 0.707 | 2.36 | 1.23 | 2.46 | 0.596 | -0.0449 | 2.5 | 5.82 | 1.23 | 6.17 | 0.784 | 3.33 |
| CGTCAAAGTTCAAGGTAATGTAACAGAAAGCAGC | 5.9 | 5.34 | 2.54 | 1 | 4.74 | 4.21 | 5.13 | 2.14 | 3.68 | 0.0949 | 2.03 | 0.311 | 0.686 | 2.57 | 3.95 | 2.92 | 3.38 | 1.61 | 5.14 |
| ACTTACGGGTCAACGACGTTATAGCACGCGTATA | 6.03 | 3.91 | 0.144 | 0.83 | 5.66 | 5.3 | 5.09 | 1.83 | 3.59 | 3.06 | 3.74 | 1.35 | 0.774 | 1.67 | 3.19 | -0.178 |  | 0.684 | 4.07 |
| AGAGTGAGGTTACCAAAGATCAGGGAAACGCTTG | 2.09 | 6.39 | 0.104 | 0.461 | 3.01 | 1.54 | 1.63 | 0.448 | 1.15 | 1.07 | 1.49 | -0.228 | -0.0667 | 0.744 | 1.7 | 0.558 | 1.97 | 0.667 | 2.48 |
| ACTCGGAGGACAAAGGTAAGAGCTACGCCAGTGA | -0.107 | -0.113 | -0.383 | -0.762 | 1.12 | 2.52 | 3.87 | 1.74 | 3.83 | 0.286 | -0.0365 | -0.619 | -1.09 | 0.21 | -0.339 | -0.386 | -0.0753 | -0.128 | 1.17 |
| TCTAGTTGGTCAAAGGTCAAACACTCGAAATGCG | 6.51 | 6.59 | 5.24 | 2.77 | 6.82 | 11.2 | 10.3 | 9.94 | 11 | 3.57 | 6.13 | 0.582 | 1.1 | 5.11 | 6.28 | 2.64 | 7.64 | 2.96 | 5.23 |
| CTCGAAAGGTCGTGGTCAGGTGAGTATACCAAAC | 5.9 | 4.27 | 0.0394 | 0.247 | 5.02 | 3.26 | 4.6 | 1.21 | 3.34 | 0.883 | 2.33 | -0.0163 | 0.484 | 2.21 | 3.61 | 0.127 | 4.47 | 0.777 | 4.04 |
